Assay results: PMC4336329 (PLoS ONE, 2015)
The whole screen tested about 310,000 compounds, of which about 14,000 (4.5%) showed an effect of 50% or more. Effects have a minus sign here. Shown is part of a subset that was picked to be rich in strong results.

biological target: human ether-à-go-go-related gene (hERG) potassium channel (human, UniProt Q12809); test: primary screen, population patch clamp on CHO cells stably expressing hERG; higher = less effect of the substance
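Also: peak tail current of the secondary pulse compared with the same well before compound.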

Chain of human ether-à-go-go-related gene (hERG) potassium channel (Q12809 whole entry, looked up): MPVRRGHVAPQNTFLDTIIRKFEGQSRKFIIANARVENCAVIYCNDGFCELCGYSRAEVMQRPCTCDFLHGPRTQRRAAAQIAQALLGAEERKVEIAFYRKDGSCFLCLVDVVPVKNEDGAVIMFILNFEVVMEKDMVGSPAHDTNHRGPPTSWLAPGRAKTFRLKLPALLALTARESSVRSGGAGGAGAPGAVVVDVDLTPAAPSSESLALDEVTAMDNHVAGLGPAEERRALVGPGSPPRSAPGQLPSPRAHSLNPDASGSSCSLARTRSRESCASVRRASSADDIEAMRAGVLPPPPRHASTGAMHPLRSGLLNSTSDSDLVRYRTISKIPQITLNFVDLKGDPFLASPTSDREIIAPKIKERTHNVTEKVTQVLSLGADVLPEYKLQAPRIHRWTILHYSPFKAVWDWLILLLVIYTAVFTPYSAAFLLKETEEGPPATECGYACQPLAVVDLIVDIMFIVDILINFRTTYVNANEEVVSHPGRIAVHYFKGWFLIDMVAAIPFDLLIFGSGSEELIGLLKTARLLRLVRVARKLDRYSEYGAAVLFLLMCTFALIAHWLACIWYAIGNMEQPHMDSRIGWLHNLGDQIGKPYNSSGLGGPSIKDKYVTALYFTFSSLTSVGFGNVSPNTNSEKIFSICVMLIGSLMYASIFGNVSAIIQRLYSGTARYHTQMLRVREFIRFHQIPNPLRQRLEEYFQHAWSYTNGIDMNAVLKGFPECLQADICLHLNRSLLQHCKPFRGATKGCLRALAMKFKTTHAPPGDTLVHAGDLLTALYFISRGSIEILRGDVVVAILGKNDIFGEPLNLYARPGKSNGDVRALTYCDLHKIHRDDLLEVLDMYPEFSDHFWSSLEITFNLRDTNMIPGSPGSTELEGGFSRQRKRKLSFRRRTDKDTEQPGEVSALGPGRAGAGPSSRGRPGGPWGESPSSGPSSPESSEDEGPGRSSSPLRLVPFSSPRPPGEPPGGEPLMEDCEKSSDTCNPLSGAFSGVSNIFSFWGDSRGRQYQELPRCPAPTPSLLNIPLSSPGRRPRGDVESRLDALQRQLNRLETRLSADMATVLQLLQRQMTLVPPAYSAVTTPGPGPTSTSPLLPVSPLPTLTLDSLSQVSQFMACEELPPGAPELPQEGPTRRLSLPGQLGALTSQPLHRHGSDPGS

| Structure (SMILES) | hERG current change (%, negative = inhibition) at 10uM |
| --- | --- |
| CCC(CC)CN1C(Nc2ccccc2)=NC[C@@H]1CC(C)C | -58.2% |
| Clc1ccc(OCCCN2CCCCC2)c(Br)c1.O=C(O)C(=O)O | -70.7% |
| CCn1c(=O)cc(SCC(=O)Nc2ccc(OC)c(OC)c2)c2ccccc21 | -4.7% |
| Cc1ccc2nc(-c3cccc(-c4cccc(Cl)c4)c3)c(NCc3ccccc3)n2c1.O=C(O)C(F)(F)F | 16.3% |
| O=C1NC(=O)N(c2ccccc2)C(=O)/C1=C\c1ccc2c3c(cccc13)CC2 | -20.4% |
| O=C(COc1ccc(Cl)cc1)NCCS(=O)(=O)N1CCN(c2ccccc2F)CC1 | 5.38% |
| Cc1ccccc1-c1nc(S(=O)(=O)c2ccc(Cl)cc2)c(NCCN2CCOCC2)o1 | -20.2% |
| CC1(C)COC(/C=C/c2ccc([N+](=O)[O-])cc2)=N1 | -26.1% |
| O=C(C1=C[C@H](c2ccc(C(F)(F)F)cc2)C[C@H](OCCCCO)O1)N1CCN(Cc2ccccc2)CC1 | -49.6% |
| COc1cccc(C2C3(C#N)C(N)=NC(OC)(OC)C23C#N)c1 (stereo not drawn) | 9.01% |
| O=[N+]([O-])c1cccc(S(=O)(=O)c2ccc(NCCO)c([N+](=O)[O-])c2)c1 | -51% |
| Cc1ccc(-c2nnn(CC(=O)N(Cc3ccco3)C(C(=O)NC(C)(C)C)c3cccs3)n2)o1 (stereo not drawn) | -19.2% |
| Cc1ccccc1NC(=O)Cn1nc(-c2ccc(Cl)s2)ccc1=O | 13.6% |
| C=CCC(=O)NC1CC(C)(C)Cc2c1cnn2-c1ccc(C)cc1 (stereo not drawn) | -69.7% |
| CCC(=O)N1CCN(CCN=CC2=C(O)CC(c3ccc(OC)cc3)CC2=O)CC1 (stereo not drawn) | 5.11% |
| COc1ccccc1NC(=O)Nc1nc(CC(=O)NCc2cccnc2)cs1 | -13.3% |
| CCN(CC)S(=O)(=O)c1cccc(-c2nnc(SCC(=O)c3cc(C)n(C)c3C)o2)c1 | -25.5% |
| COc1cccc(OCC(O)CN2CCN(CCO)CC2)c1.Cl (stereo not drawn) | 15.7% |
| CN(CC(=O)NCC(=O)Nc1ccc(F)cc1)C1CCS(=O)(=O)C1 (stereo not drawn) | 13.3% |
| Cc1ccc(-n2cc(CN3CCCN(C=O)CC3)c(-c3ccc(F)cc3)n2)cc1 | -18.7% |
| CCN1CCN(Cc2cc(=O)oc3cc(C)cc(C)c23)CC1 | -68.1% |
| Cl.NCC(c1ccccc1)(c1ccccc1)c1ccccc1 | -15.5% |

| Structure (SMILES) | hERG current change (%, negative = inhibition) at 10uM |
| --- | --- |
| CC(=O)O[C@@H]1/C=C/[C@](C)(O)C[C@@H](C)C/C=C/[C@H]2[C@@H]3O[C@]3(C)[C@@H](C)[C@H]3[C@H](Cc4ccccc4)NC(=O)[C@@]312 | 16% |
| CCc1noc(C)c1C(=O)Nc1cc(C(F)(F)F)ccc1-n1cncn1 | -21.3% |
| CCOC(=O)N1CCC(NC(=O)c2cn(-c3ccc(OC)cc3)c(=O)c3ccccc23)CC1 | -6.75% |
| Cn1c(=O)c(=O)n(C)c2cc(S(=O)(=O)CCC(=O)NCc3ccccc3)ccc21 | 20% |
| CC(C)(C)c1nnc(N/N=C/c2ccccc2O)n(N)c1=O | -35% |
| CC1CCCC(N2CCN(C(=O)c3cccc(F)c3)CC2)C1.O=C(O)C(=O)O (stereo not drawn) | -6.93% |
| COc1ccc2[nH]c(O)c(NC(C)=O)c2c1 | 1.61% |
| COc1ccccc1CNC(=O)c1ccc(-c2ccccc2Cl)o1 | 4.13% |
| CCc1nnc(NC(=O)C2CCCN2C(=O)Nc2ccc(Cl)cc2)s1 (stereo not drawn) | 1.86% |
| COc1cc(C(=O)N2CCN(C3CCC(C)CC3)CC2)cc(OC)c1OC.O=C(O)C(=O)O (stereo not drawn) | 8.29% |
| Cc1nc(N2CCN(C(=O)COc3ccccc3)CC2)c2c(C)c(C)sc2n1.Cl | -69.3% |
| CCOC(=O)c1csc(NC(=O)c2ccccc2)n1 | -8.86% |
| Cc1nn(C)c(Oc2cccc(Cl)c2)c1C(=O)Nc1ccc(F)cc1 | -15.3% |
| COC(=O)c1ccc(C(=O)OC)c(NC(=S)N2CCN(c3ccccc3F)CC2)c1 | -52.9% |
| Cc1ccc2c(C)c(C(=O)N3CCN(C4CCS(=O)(=O)C4)CC3)oc2c1C (stereo not drawn) | -4.49% |
| Cc1cccc(OCC(=O)N(Cc2nnc(-c3ccccc3Cl)o2)C2CC2)c1 | -54.2% |
| CCCN1CCN(C(=O)c2cn(CC(C)C)c(=O)c3cc(OC)c(OC)cc23)CC1 | -41.1% |
| CCOc1cc(C(=O)NCc2ccc(F)cc2)ccc1OCC(=O)N1CCCCC1 | -37.5% |
| CCOC(=O)c1c(NC(=O)c2cccs2)sc(CC)c1-c1cccs1 | -11% |
| Cc1cccc(C(=O)NCCN2CCN(c3ccccc3)CC2)c1.Cl | -37.1% |
| Cc1ccc(S(=O)(=O)N2CCN(S(C)(=O)=O)C2c2ccccc2)cc1 (stereo not drawn) | -37.2% |
| O=C(CN1C2CCCC1CC(NC(=O)c1ccccc1)C2)Nc1ccccc1C(F)(F)F (stereo not drawn) | 6.14% |

| Structure (SMILES) | hERG current change (%, negative = inhibition) at 10uM |
| --- | --- |
| CCCC[N+]12CCC(CC1)C(C(O)(c1ccccc1)c1ccccc1)C2.[Br-] (stereo not drawn) | 5.84% |
| CCOC(=O)c1c(C)[nH]c(C)c1S(=O)(=O)N(C)CC(=O)Nc1cc(C)ccc1OC | -24.7% |
| O=S(=O)(c1cccc(-c2nc3ccccc3s2)c1)N1CCOCC1 | -7.39% |
| Cl.N=c1n(Cc2ccccc2Cl)c2ccccc2n1CC(O)c1ccco1 (stereo not drawn) | -56.7% |
| CN1C(=O)/C(=N\OC(=O)c2ccccc2Cl)c2ccccc21 | -42.8% |
| O=C(C1CCCN(c2ncnc3c2nc2n3CCCCC2)C1)N1CCN(c2ccc(Cl)cc2)CC1 (stereo not drawn) | -54.8% |
| Cn1nnnc1SCC(=O)c1c(N)n(C)c(=O)n(C)c1=O | 18.3% |
| Cc1ccc(CSCCNC(=O)CN(c2cccc([N+](=O)[O-])c2)S(C)(=O)=O)cc1 | -53.2% |
| C/C(CCc1ccco1)=N/NC(=O)CCC(=O)Nc1ccc(Br)cc1 | 10.2% |
| COc1ccc(CCNC(=S)NC2CCN(Cc3ccccc3)CC2)cc1OC | -39.1% |
| O=C(NC1CCCCCC1)C(=S)NCc1ccccc1 | 5.94% |
| CC(=O)N/C(=C\c1ccccc1)C(=O)OCC(=O)N(CC(C)C)c1c(N)n(Cc2ccccc2)c(=O)[nH]c1=O | 6.75% |
| COc1cc(NC(=S)NC(=O)CC(C)C)ccc1NC(=O)c1cc2ccccc2o1 | 19.7% |
| O=C(O)c1ccc2c(c1)SC1=NS(=O)(=O)CCN12 | 8.48% |
| Cc1ccc(C)c(NC(=O)c2cccc(Oc3ccc([N+](=O)[O-])cc3Cl)c2)c1 | -4.21% |
| O=C(c1ccc(F)cc1)n1c(=S)nc2ccccn21 | -1.25% |
| Cc1ccc(C(=O)Nc2nc3ccccc3n2CCN2CCCC2)cc1 | -53.8% |
| N#CC(C#N)=C1C=CC=CN1/C(=C\c1ccco1)C(=O)c1ccc(-c2ccccc2)cc1 | 3.14% |
| CN(CC(=O)Nc1ccncc1)S(=O)(=O)c1ccc(Cl)cc1 | -5.97% |
| CS(=O)(=O)N(CC(=O)N1CCCC1)c1ccc(OCc2ccccc2)cc1 | -15.7% |
| CCN(CC)C(CNC(=O)CSc1nnnn1-c1ccc(C)c(C)c1)c1ccco1 (stereo not drawn) | -54.5% |
| O=C(NCc1ccco1)c1cccc(Nc2nc3ccc(Br)cc3[nH]2)c1 | -11.2% |

| Structure (SMILES) | hERG current change (%, negative = inhibition) at 10uM |
| --- | --- |
| O=C(O)c1ccc(NC(=S)N2CCCCC2)cc1 | 19.8% |
| COc1ccc(N2C(=O)CC(NNC(=O)c3cc(C)oc3C)C2=O)cc1 (stereo not drawn) | 23.6% |
| CCCOc1ccc2oc(=O)c3c(c2c1)CCCN3C(=O)CN1CCN(C(=O)c2ccco2)CC1 | -65.3% |
| COc1ccc(S(=O)(=O)N(CC(=O)NCc2ccccn2)c2ccc(Cl)cc2)cc1 | 13.3% |
| COc1ccc(CCN(C)Cc2ccncc2)cc1OC | -27.2% |
| Cn1cccc1CC(=O)N/N=C/c1ccc([N+](=O)[O-])cc1 | -1.88% |
| CC(=O)NC(CC(=O)O)c1ccc(F)cc1 (stereo not drawn) | 0.22% |
| Cc1ccccc1-n1nc(C)c2cc(C(=O)NCc3cccnc3)sc21 | -31% |
| CCOC(=O)N1CCN(C(=O)CNC(=O)c2ccc(Br)o2)CC1 | 11.7% |
| Cc1ccc(OCC(=O)NC(C)c2ccccc2)cc1 (stereo not drawn) | -1.19% |
| Cc1ccccc1C(=O)NC(=S)Nc1ccc2[nH]c(=O)[nH]c2c1 | 23.1% |
| COC(=O)c1sc2nc(CN3CCOCC3)nc(N3CCOCC3)c2c1C | 1.53% |
| CC(C)Oc1ccc(C(=O)N2CCN(C(=O)c3ccco3)CC2)cc1 | -29.6% |
| CCCCN(CC)CCNC(=O)c1cc2c(-c3ccccc3F)nn(C)c2s1 | -66.7% |
| CCN(CC)C(=O)Oc1ccc2c(=O)c(-c3ccc(OC)cc3)c(C)oc2c1 | -35.8% |
| Cc1cc(NC(=O)CSc2nc(-c3ccc(Cl)cc3)cs2)no1 | -5.45% |
| O=C(O)c1cccnc1Nc1ccc(Cl)cc1 | 25% |
| COC(=O)c1ccc(N2CCCCC2)c(NC(=O)c2ccco2)c1 | -45.8% |
| CCC(C)NC(=S)N1CCN(C(c2ccccc2)c2ccccc2)CC1 (stereo not drawn) | -59.6% |
| Cc1ccccc1S(=O)(=O)Cc1ccc(C(=O)N(C)C2CCCCC2)o1 | -12.5% |
| COc1ccc(NC(=O)CN(C)C(=O)c2cc(S(=O)(=O)N(C)C)ccc2N2CCCC2)cc1 | -13.8% |
